Bioassay records (PubChem)
Hits are enriched below; roughly 2.2% of the tested compounds scored in any of these assays.
aSyn UTR inh – MLPCN primary screen, SNCA 5' untranslated region. alpha-synuclein 5'UTR reporter, inhibitor activity. inhibition, % (tested at 7.5 µM). hit rate 0.82% among 300,000. AID 1813, 2009; in the data active = inhibition above about 60%;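 also: H4 neuroglioblastoma cells stably carrying SNCA 5'UTR luciferase fusion; 0% = DMSO wells and 100% = positive control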
Ba/F3 V617F tox – reduced viability of JAK2V617F-dependent Ba/F3 cells, primary screen, JAK2V617F inhibitor project, cell-based, Ba/F3 EpoR-JAK2V617F, luminescence; ATP luminescence; inhibition, % at 5.6 µM; hit rate 1.1% among 220,000; AID 1446, 2008;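 active = inhibition above the campaign mean plus 3 SD over all tested compounds, cut at about 24% in these data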;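 also: cytokine-independent growth of Ba/F3 cells driven by EpoR plus mutant JAK2; 0% = DMSO-treated cells and 100% = JAK inhibitor I control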
BaF3 parental – parental Ba/F3 cell viability inhibition, counter-screen for JAK2V617F inhibitor project, murine pro-B, CellTiter-Glo luminescence. AID 1486, 2009. hit rate 1.1% among 220,000. inhibition, % at 5.6 µM. CellTiter-Glo ATP luminescence;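 active = inhibition above a per-campaign cutoff, the mean inhibition of all tested compounds plus 3 SD, cut at about 27% in these data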;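 also: 0% = DMSO wells and 100% = JAK Inhibitor I control wells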
KLF5 inhibitor – KLF5 expression inhibitors, primary screen, DLD-1 cells, luminescence; DLD-1 KLF5 promoter-luciferase reporter; inhibition, % at 5 µM; hit rate 0.23% among 290,000; AID 1700, 2009;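 active = inhibition above a per-plate limit of that plate's mean compound inhibition plus 3 SD, cut at about 60% in these data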;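 also: 0% = DMSO wells and 100% = LY294002 at 200 µM; higher means less KLF5 promoter-driven luciferase light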
APP transl inh – inhibitors of APP translation via 5'UTR reporter, primary screen, APP 5'UTR luciferase, SH-SY5Y cells | inhibition, % at 2 µM | SH-SY5Y APP 5'UTR-luciferase reporter, luminescence | hit rate 0.82% among 190,000;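 active = inhibition above a set limit, derived from the sample mean plus 3 SD, cut at about 45% in these data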
IEC-6 tox – cytotoxicity in IEC-6 intestinal epithelial cells, primary screen, cytotoxicity control for KLF5 inhibitor project, cell-based, luminescence; IEC-6 cytotoxicity, luminescence viability; inhibition, % at 5 µM; hit rate 0.78% among 290,000; AID 1825, 2009; in the data active = inhibition above about 22%;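 also: 0% = plate median of test compound wells and 100% = cytotoxic reference compound wells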
Starred values were filed as active, the others as inactive; x = no result given.

SMILES	aSyn UTR inh	Ba/F3 V617F tox	BaF3 parental	KLF5 inhibitor	APP transl inh	IEC-6 tox
CCOC(=O)c1c(C)[nH]c(C(=O)N2CCC(C(=O)OCC)CC2)c1C	0	x	x	-14	x	-3
CC/C(=N\NC(=O)c1cc(C)nc2ccccc12)c1ccc(C)s1	11	8	-1	5	76*	3
CCN1CCN(c2nc(Nc3ccc(C)c(C)c3)nc(N)c2[N+](=O)[O-])CC1	-3	-3	-3	-1	-1	2
CCC1C/C(=C\c2cccnc2)C(=O)/C(=C/c2cccnc2)C1 (stereo not given)	x	6	4	-12	95*	30*
C=CCn1c(OCc2ccccc2)n[nH]c1=S	4	x	x	-24	x	-2
Nc1cc(Cl)ccc1Nc1ccncc1	20	x	x	-6	x	3
Cn1nc(-c2ccccn2)nc2c(=O)n(C)c(=O)nc1-2	94*	99*	105*	105*	59*	99*
O=C(Nc1ccc(Cl)cc1C(F)(F)F)c1ccc(Cl)cc1	-104	-1	4	-13	-5	-4
CCc1ccc2c(c1)[C@H]1OCC[C@H]1[C@@H](c1cccs1)N2	38	19	41*	-12	65*	9
COc1ccc(OC(=O)C(C)N2C(=O)c3ccccc3C2=O)cc1 (stereo not given)	23	x	x	-27	x	-3
COc1ccc(C(=O)c2sc(Nc3ccccc3)nc2C)cc1	-32	x	x	-15	x	-2
O=C(NNC(=O)c1cccnc1SCc1cccc([N+](=O)[O-])c1)c1ccccn1	103*	-2	9	18	72*	5
Cc1ccc2nc(-c3ccccc3)cc(C(=O)N3CCc4ccccc4C3)c2c1	-51	-3	0	-15	47*	2
COc1ccc(-c2noc(CCCC(=O)NC3CCCC3)n2)cc1	62*	x	x	-18	x	8
O=[N+]([O-])c1ccc(Sc2nc3ccccc3o2)c([N+](=O)[O-])c1	-16	22	10	-6	63*	0
CCOC(=O)c1cnc2ccc(OCC)cc2c1NCc1cccnc1	-43	16	0	-27	-9	6
COc1ccc(N2CC(C(=O)Nc3ncccc3C)CC2=O)cc1 (stereo not given)	31	-3	101*	-4	-11	-6
CC(Cc1ccccc1)Nc1ncnc2c1ncn2C1OC(CO)C(O)C1O (stereo not given)	-23	x	x	x	x	x
CC(=O)OCCCNc1cc(Sc2ccc(Cl)cc2)c2nonc2c1[N+](=O)[O-]	8	-2	2	9	51*	-15
CN(C)c1ccc(C(CNS(=O)(=O)c2ccc3ccccc3c2)N2CCOCC2)cc1 (stereo not given)	-4	x	x	x	x	x
Cc1cc(NC(=O)CCC(=O)N(Cc2ccco2)C2(C(=O)NC3CCCC3)CCCCC2)no1	5	x	x	-8	x	-2
O=C(NC1CCSc2ccccc21)c1ccc(C(F)(F)F)cc1 (stereo not given)	-1	x	x	1	x	0
Cn1nc(C(=O)NC2CCCCC2)c2c1-c1ccccc1S(=O)(=O)C2	-5	x	x	-21	x	-6
CN(/N=C/c1cc(Br)cc(Br)c1O)c1cccc(C(F)(F)F)n1	70*	x	x	-2	x	9
CC(C)(C)c1ccc(Cn2c(=N)n(CC(O)c3ccco3)c3ccccc32)cc1 (stereo not given)	101*	23	17	-45	9	-3
SMILES	aSyn UTR inh	Ba/F3 V617F tox	BaF3 parental	KLF5 inhibitor	APP transl inh	IEC-6 tox
COc1ccc(-c2nc(SCC(=O)NC3CCCCC3)n[nH]2)cc1	-23	x	x	-3	x	8
COc1ccc(CNCCC(c2ccc(OC(C)C)cc2)c2ccccc2OC)cc1 (stereo not given)	134*	x	x	-6	x	9
COc1ccccc1NC(=S)N(Cc1ccco1)Cc1cc2cc(C)c(C)cc2[nH]c1=O	91*	9	7	-5	92*	3
O=c1cc(CSc2nnc(-c3cccs3)n2Cc2ccccc2)nc2sc3ccccc3n12	-16	43*	55*	-6	5	2
Cc1ccccc1-c1nc(CN2CCC(C(=O)NCCCN3CCCC3)CC2)c(C)o1	-33	2	8	19	-1	0
CC(Sc1ccccc1)C(=O)NNC(=O)c1csc(N2CCOCC2)n1 (stereo not given)	-2	x	x	x	x	x
Cc1ccc(NC(=S)N(CCCN2CCN(C)CC2)Cc2cccs2)cc1C	9	36*	29*	8	6	10
COc1ccc(-n2nnnc2SCC(=O)NCCc2ccccc2)cc1OC	7	-1	6	-18	-6	-4
CS(=O)c1nc(-c2ccc(Br)cc2)cc(-c2ccccc2)c1C#N (stereo not given)	120*	5	-4	-6	94*	3
COc1ccc(F)cc1S(=O)(=O)NCC(c1ccco1)N1CCc2ccccc2C1 (stereo not given)	9	x	x	x	x	x
COc1cccc(CSc2nc3ccccc3cc2C=O)c1	71*	50*	36*	31	89*	7
CCOc1ccc(N(CC(=O)NCCSCc2ccccc2)S(C)(=O)=O)cc1	7	x	x	-31	x	-5
Cc1onc(C(=O)NC(C)c2ccccc2)c1[N+](=O)[O-] (stereo not given)	19	-4	-1	0	-8	9
CCOC(=O)C1CCN(C(=O)COC(=O)c2oc3ccccc3c2C)CC1	15	x	x	x	x	x
COc1ccc(C2c3cc(OC)c(OC)cc3CCN2C(=O)c2ccccc2)cc1OC (stereo not given)	3	x	x	-13	x	-2
N#Cc1cccc(NC(=O)CN2C(=O)NC(Cc3ccccc3)C2=O)c1 (stereo not given)	-7	-5	0	-9	x	-2
Cc1cc(C)c(OCCCNC2CCCC2)c(Br)c1	-4	x	x	-52	x	0
Cc1cc(C)c2ccc(N)nc2c1O	65*	-2	3	-20	66*	3
O=C(CCc1nnc(-c2ccc(-c3ccccc3)cc2)o1)NCCc1ccccn1	90*	-2	5	-37	44	2
CCOc1cc(/C=C(/C#N)C(=O)Nc2ccc(O)cc2)cc(Br)c1O	84*	3	0	-10	-4	2
CNS(=O)(=O)c1cccc(C(=O)Nc2cccnc2)c1	14	-3	2	-22	22	-11
Cc1ccc(NC(=O)c2c(C(F)(F)F)nn(C)c2SCc2cccc(C(F)(F)F)c2)cc1C	-102	43*	48*	8	x	12
COc1ccc2cc(CN(CC3CCCO3)C(=O)Nc3ccccc3OC)c(=O)[nH]c2c1 (stereo not given)	66*	4	3	-11	19	7
CCOc1cc(C(=O)N/N=C/C(Br)=C/c2ccccc2)cc(OCC)c1OCC	104*	-4	2	-26	90*	7
COCCOC(=O)c1[nH]c2c(c1C)C(=O)CC(c1ccc(N(C)C)cc1)C2 (stereo not given)	-45	-4	2	-61	-27	0
